Source: PubChem BioAssay
Pf apPOL inh: Pf-apPOL DNA polymerase inhibition | Recombinant Pf-apPOL, molecular beacon fluorescence, 1.5 h | inhibition, % at 10 µM | hit rate 0.25% among 210,000
mHTT-CaM PPI inh: disrupts binding of mutant huntingtin to calmodulin | P42858 | AlphaScreen His-mHTT/GST-CaM binding, luminescence | inhibition, % at 15 µM | hit rate 3.6% among 190,000 | AID 1671202;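 further: 0% = both proteins with DMSO and 100% = one protein alone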
Numbers without * were called inactive; . = not tested or not shown. The sample as a whole holds a higher share of hits than the screen did. No stated cut-off is given here; in the data, active means inhibition above about 50%; inactive means the rest.

SMILES	Pf apPOL inh	mHTT-CaM PPI inh
O=[N+]([O-])C1=Cc2cc(Br)cc(Br)c2OC1c1ccc2c(c1)OCO2 (configuration not stated)	-5	84*
Cc1[nH]nc2c1C(c1ccc3c(c1)OCO3)C(C#N)=C(N)O2 (configuration not stated)	-2	-4
COc1ccc(NC(=O)Cn2ccc3c(=O)[nH]ccc32)cc1	53*	18
Cc1ccc(O)c(N=Cc2cc(I)ccc2O)c1	5	63*
CC(=O)N1CCc2ccccc2C1C(=O)N1CCN(c2ccc(F)cc2)CC1 (configuration not stated)	-2	13
Cc1ccc(N2C(=O)CC(N3CCC(C(N)=O)CC3)C2=O)cc1 (configuration not stated)	0	-13
CC(C)C1C(=O)N(Cc2cn(CCC3OCCCO3)nn2)CCS(=O)(=O)N1Cc1ccc(-c2ccc(F)cc2)cc1 (configuration not stated)	-1	70*
COc1cccc(OC)c1OCC(O)CN1CCN(c2cccc(Cl)c2)CC1 (configuration not stated)	1	53*
CC(=O)N1CCC(COc2ccc(C(=O)N3CCC(C)CC3)cc2)CC1	-4	-13
CCCC1(C)N=C(c2ccc(Cl)cc2)CC(c2cccc(OC)c2O)N1 (configuration not stated)	-7	88*
Cc1ccc(N(C)C(=O)c2ccc3c(c2)N(S(C)(=O)=O)CC3)cc1C	0	5
Cc1cc(C)c2c3c([nH]c2c1)CCC(NC(=O)C1CCCC1)C3 (configuration not stated)	2	36
COc1ccc2c(=O)c(-c3ccccc3C)c(C(F)(F)F)oc2c1	-7	1
COc1cc2c(cc1NCc1ccccn1)oc1ccccc12	-4	15
CSc1ccc(N2CC(c3nnc(NC(=O)c4cccc(Cl)c4)o3)CC2=O)cc1 (configuration not stated)	-1	53*
O=C(Cn1c(-c2nnco2)cc2ccccc21)NCc1ccco1	25	69*
Oc1ccc(C(c2c[nH]c3ccccc23)c2c[nH]c3ccccc23)cc1O	-4	-4
COc1cc2c(cc1OC)C(C)N(c1ccc(N3C(=O)CC(C)C3=O)cc1[N+](=O)[O-])CC2 (configuration not stated)	-15	60*
O=C(CC1(O)C(=O)Nc2ccc(Cl)cc21)c1cccs1 (configuration not stated)	4	-4
O=C(Nc1ccc(Cl)cc1)N1CCCC1c1ccc(F)cc1 (configuration not stated)	0	-8
O=C(Nc1c2c(nn1-c1ccc(F)cc1)CSC2)c1cccs1	-10	51*
C=CCn1c(=N)n(CC(O)c2ccc(-c3ccccc3)cc2)c2ccccc21 (configuration not stated)	0	96*
O=C(Nc1ccc(F)c(Cl)c1)N1CCC(n2c(-c3ccco3)nc3cccnc32)C1 (configuration not stated)	1	-3
CC1(C)CC(=O)C2=C(C1)Nc1ccccc1NC2c1ccc(-c2ccc([N+](=O)[O-])cc2)o1 (configuration not stated)	-1	73*
Cc1cc(C)c2c(N3CCCC3)nc(C(=O)N3CCCC(C)C3)nc2n1 (configuration not stated)	-5	-7
SMILES	Pf apPOL inh	mHTT-CaM PPI inh
CCC(=O)NC(c1ccc(N(C)C)cc1)c1ccc2cccnc2c1O (configuration not stated)	3	100*
CC1(C)CC(=O)C2=C(C1)Nc1ccccc1N(C(=O)C(F)(F)F)C2c1cccc(O)c1 (configuration not stated)	-8	4
O=C(Nc1cccc(F)c1)c1cc(S(=O)(=O)NCCc2ccccc2)ccc1F	-4	6
CSc1ncc2c(n1)CC(C)(C)CC2=NOC(=O)c1cccc(C(F)(F)F)c1	-5	.
Cc1ccc(N(Cc2ccco2)C(=O)CNS(=O)(=O)c2ccc(C)cc2)cc1	-4	-2
COC(=O)C12CC3CC(CC(NC(=O)c4ccc(Cn5ccnc5)cc4)(C3)C1)C2	-1	0
CC(C)(C)c1ccc(C2=NC(C)(C)N(CC(=O)Nc3ccc(F)c(Cl)c3)C2=O)cc1	-8	-5
CCOc1cc(C(Nc2ccccn2)c2ccc3cccnc3c2O)ccc1OC (configuration not stated)	-6	100*
O=C(Nc1nnc(C2CC(=O)N(c3ccccc3)C2)o1)c1cccc(Cl)c1 (configuration not stated)	-2	61*
CCOc1ccc(C=C2SC(=S)N(CCCCCC(=O)O)C2=O)cc1OC	14	47
CS(=O)(=O)N(CC(=O)Nc1ccc(F)c(Cl)c1)c1ccccc1F	-6	2
NNC(=O)C1SCCN1S(=O)(=O)c1ccc(Cl)cc1 (configuration not stated)	1	.
CC1=NN(C(=O)CCc2ccccc2)C(O)(c2ccc(Br)cc2)C1 (configuration not stated)	1	54*
c1ccc2c(c1)[nH]c1nc(SCCN3CCCCC3)nnc12	1	-3
COc1cc(OC)c(OC)cc1CN1CCc2nc(N3CCC(C)CC3)ncc2C1	-6	10
Cn1nc(CC#N)c(C#N)c1N	11	.
COc1ccc(NC(=O)c2c(C)sc3c(C)c(C)[nH]c23)cc1	26	54*
O=C1NN(c2ccccc2)C(=O)/C1=C/c1cccc(Br)c1	-3	54*
Nc1c(Br)c(Br)c(N)c2c1C(=O)c1ccccc1C2=O	-2	27
COc1ccccc1C1=NN(C(=O)CN2CCCCC2)C(c2cc(C)ccc2C)C1 (configuration not stated)	-7	100*
Cc1noc(C)c1CC(=O)N1CCCC2(C1)Nc1ccccc1NC2=NC(C)(C)C (configuration not stated)	-2	34
NS(=O)(=O)c1ccc(Nc2nc(-c3cccnc3)cs2)cc1	-3	21
CC(=O)Nc1nc2ccc(Br)cc2s1	0	-3
CN(C)S(=O)(=O)c1ccc(C(=O)NC(C)(C)CO)o1	-3	100*
CCC(=O)Nc1ccc(NC(=O)COc2ccc(C)c(C)c2)cc1	-9	-5
SMILES	Pf apPOL inh	mHTT-CaM PPI inh
CN(C)c1ccc(C2NC(c3ccc(N(C)C)cc3)C([N+](=O)[O-])C(C)(C)C2[N+](=O)[O-])cc1 (configuration not stated)	10	9
CC(C)Sc1ccc(C(F)(F)F)cc1[N+](=O)[O-]	-31	.
COc1ccc(C(=O)Nc2nnc(C3CC(=O)N(c4ccc(F)cc4)C3)o2)cc1OC (configuration not stated)	-7	54*
Cc1ccc2oc(-c3cc(N)ccc3O)nc2c1	-10	34
CC(=O)c1ccc(NC2=C(N3CCCCC3)C(=O)c3ccccc3C2=O)cc1	-12	14
O=C(Cc1c([N+](=O)[O-])cc([N+](=O)[O-])cc1S(=O)Cc1ccccc1)Nc1ccccc1 (configuration not stated)	-3	84*
O=C(Nc1cccn2cnnc12)c1ccc(C(F)(F)F)cc1	-1	2
Clc1ccc(CN2CCc3nc(Nc4ccc5c(c4)OCCO5)ncc3C2)cc1	-1	77*
COc1ccc(NC(=O)C2CCCN(c3cn[nH]c(=O)c3)C2)cc1OC (configuration not stated)	8	7
Cc1sc(NC(=O)c2ccccc2)c(C(Nc2ccccn2)c2cccs2)c1C (configuration not stated)	0	-9
